# Compound activity: PubChem, National Center for Advancing Translational Sciences (NCATS)
# SMN2 splice enh: qHTS Assay for Enhancers of SMN2 Splice Variant Expression; actives 2.8% (n = 210,000); HEK293 SMN2-luciferase splicing reporter, luminescence, 30-36 h; Potency, µM (series often up to 46.1 µM), most hits filed as activators; also: nearly all actives have a fitted effect of over 55% in size
#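 HEK293 cells carry an SMN2 […]–luciferase reporter in which exon 7 inclusion puts luciferase in frame. Cells were plated 10-12 h before compound addition, then incubated 30-36 h at 37C. ONE-Glo luminescence was read; sodium butyrate at 4.5 mM final served as control.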
# Rab9 prom act: qHTS Assay for Rab9 Promoter Activators | AID 485297, 2010 | actives 2.8% (n = 320,000) | Huh7 Rab9 promoter-luciferase reporter, luminescence, 24 h | Potency, µM (highest dose often 9.22 µM), usual class: activators; also: nearly all actives have a fitted effect of over 60% in size
#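 Luminescence from Amplite-detected luciferase (10 minutes, ambient) reports Rab9 promoter activation. Before that, stable Rab9-luciferase Huh7 cells (1500/well, reduced-serum OP-MEM I plus 10% FBS) were exposed to compound for 24 hours at 37C.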
# FLuc modulator: qHTS profiling assay for firefly luciferase inhibitor/activator using purifed enzyme and Km concentrations of substrates (counterscreen for miR-21 project); purified FLuc, Km substrates, luminescence inhibition; AID 588342, 2011; Luciferin 4-monooxygenase (Photinus pyralis), P08659; actives 6.9% (n = 360,000); Potency, µM (highest dose often 57.5 µM), most hits filed as inhibitors; also: nearly all actives have a fitted effect of over 55% in size
# Target sequence (P08659 whole entry, looked up): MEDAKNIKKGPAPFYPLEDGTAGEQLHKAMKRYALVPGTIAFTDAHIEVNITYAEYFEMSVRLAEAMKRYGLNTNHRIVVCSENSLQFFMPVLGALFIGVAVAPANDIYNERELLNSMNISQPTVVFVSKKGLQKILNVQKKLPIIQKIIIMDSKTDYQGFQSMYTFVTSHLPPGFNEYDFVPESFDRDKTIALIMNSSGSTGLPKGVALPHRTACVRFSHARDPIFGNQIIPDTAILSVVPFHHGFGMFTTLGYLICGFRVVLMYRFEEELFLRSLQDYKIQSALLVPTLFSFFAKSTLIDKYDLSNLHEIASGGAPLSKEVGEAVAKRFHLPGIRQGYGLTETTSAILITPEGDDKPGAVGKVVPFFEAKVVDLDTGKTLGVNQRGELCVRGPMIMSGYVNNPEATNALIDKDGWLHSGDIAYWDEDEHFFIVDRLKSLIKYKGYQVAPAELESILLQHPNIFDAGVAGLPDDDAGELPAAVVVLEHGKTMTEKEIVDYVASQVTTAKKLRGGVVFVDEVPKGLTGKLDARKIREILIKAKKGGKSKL
#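 Biochemical qHTS of compounds, final roughly 60 µM downward over six points, against 10 nM purified firefly luciferase using Km concentrations of substrates (10 uM D-luciferin, 10 uM ATP) in Tris acetate pH 7.5 buffer; luminescence output.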
# NPC1 prom act: qHTS Assay for NPC1 Promoter Activators; Huh7 NPC1 promoter luciferase reporter, 24 h; Potency, µM (titrated, usually from 9.22 µM), usual class: activators; actives 2.4% (n = 320,000); AID 485313, 2010; also: nearly all actives have a fitted effect of over 60% in size
#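 Cells: Huh7 expressing luciferase under the NPC1 promoter, 1500/well. Seeded 2 h, compound added, incubated 24 h at 37 °C. Luciferase reagent, 10 min ambient, then luminescence.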
# Luc counter: Counterscreen for Luciferase (Kinase-Glo TM) Inhibition | AID 1379, 2008 | Potency, µM (titrated, usually from 38.3 µM), hits mostly inhibitors | Kinase-Glo luciferase, ATP luminescence, 8 min | actives 0.28% (n = 200,000); also: nearly all actives have a fitted effect of over 60% in size
#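 Compound is pinned into ATP-containing buffer (10 uM ATP, imidazole pH 7.2, 7 mM MgCl2). Kinase-Glo luciferase reagent is then added. Light output is recorded following an 8-min room-temperature incubation.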
# A number is an active result; - = inactive; ? = inconclusive; . = no result given; [ ] = dose if it differs, or a comment. Hits are enriched below; roughly 7.3% of the tested compounds scored in any of these assays. Calls follow the shape of the dose curve; as a rule, active = well fitted curve in the direction sought with a large enough effect; inconclusive = small, poorly fitted or top-dose-only effect, or another doubt; inactive = no such curve, though single readings can be large; an effect the other way counts as inactive or inconclusive.
SMILES,SMN2 splice enh,Rab9 prom act,FLuc modulator,NPC1 prom act,Luc counter
O=C(O)C1CCN(C(=O)CSc2nc3ccccc3s2)CC1,-,-,?,-,-
CCOC(=O)c1c(S(=O)(=O)N2CCC(C(=O)Nc3ccccc3OC)CC2)c(C)n(CC)c1C,.,.,-,.,.
COc1ccccc1NC(=O)CSC1=Nc2ccccc2C2=NC(CCC(=O)NCc3ccco3)C(=O)N12 (centres undefined),.,.,-,.,.
Cc1cc(NC(=O)c2cc(-c3ccco3)on2)no1,-,-,-,-,-
COc1ccc(NC(=O)c2cc(C)on2)cc1OC,.,-,-,-,-
Cc1cccnc1NC(=O)Nc1cccs1,-,-,12µM,-,-
O=C(Cc1cccs1)Nc1ccccc1C(=O)O,10µM,?,15µM,-,-
Cc1cccc(NC(=O)Cn2nnc(-c3nc(-c4ccncc4)no3)c2N)c1,.,.,-,.,.
COc1ccc(C(=O)NCCn2cc(SCc3cccc(F)c3)c3ccccc32)cc1OC,-,.,-,.,.
Cn1c(=NC(=O)COc2ccccc2)sc2cccc(F)c21,.,1.8µM,?,3.5µM,.
CC(=O)NCCNC(=O)CCCc1nnc2n(C)c(=O)c3sccc3n12,-,.,-,.,.
COc1cc(OC)cc(C(=O)Nc2cc(-c3nc4cc(Cl)ccc4o3)ccc2Cl)c1,-,.,-,.,.
COC(=O)c1sccc1NC(=O)/C=C/c1ccc(Cl)cc1Cl,11.2µM,?,?,?,-
Cc1ccc(-c2nc3nc(C)cc(N4CCN(c5cc(Cl)ccc5C)CC4)n3n2)cc1,-,.,?,.,.
Cc1ccc(NC(=O)Cc2noc3ccccc23)cc1,?,?,21µM,?,-
CC(C)c1ccc(NC(=O)CN(C)S(=O)(=O)c2ccc3c(c2)n(C)c(=O)c(=O)n3C)cc1,-,.,-,.,.
CN1CCN(C(c2ccccc2Cl)c2sc3nc(-c4ccco4)nn3c2O)CC1 (centres undefined),.,.,-,.,.
O=C(Nc1ccccn1)c1ccc(S(=O)(=O)N2CCCCCC2)cc1,.,?,17µM,?,.
COC(=O)c1sc(NC(=O)c2oc3ccccc3c2C)nc1C,7.1µM,?,?,?,-
COc1ccc(N=C(NN)c2ccc3ccccc3n2)cc1,-,-,6.7µM,-,-
CC(C)c1ccc(/C=C/C(=O)O)cc1,.,-,19µM,-,.
O=C(/C=C/N1CCOCC1)c1coc2ccccc12,.,1.4µM,9.5µM,1.6µM,-
Cc1cccc2c1OCC/C2=N\NC(=O)COc1ccccc1,-,?,19µM,?,-
N/C(=N\OC(=O)c1cccc(Br)c1)c1ccccn1,.,3.98µM,0.426µM,3.55µM,.
Cc1nc2c(ccc3nc(NC(=O)C4CC4)sc32)s1,-,-,13µM,?,-
SMILES,SMN2 splice enh,Rab9 prom act,FLuc modulator,NPC1 prom act,Luc counter
O=C(Nc1ccc(NC(=O)c2cc3ccccc3o2)cc1)c1ccccc1,-,.,-,.,.
Cc1cccc(NC(=O)c2cccc(NC(=O)c3ccccc3)c2)n1,.,-,21µM,-,.
O=C(Cc1ccccc1)n1nc(-c2ccco2)nc1SCc1ccccc1,-,-,17µM,-,-
Cc1ccc2c(C)c(C(=O)Nc3cccnc3)oc2c1,-,?,6.7µM,-,-
O=C(Nc1ccc(O)cc1)c1ccc(C(=O)c2ccccc2)o1,-,-,7.57µM,?,-
CC(C)OCCCNc1ncnc2sc3c(c12)CCCC3,.,.,-,.,.
CCOc1ccc(CNC(=O)c2sc3nc(C)cc(C)c3c2-n2cccc2)cc1,.,.,-,.,.
Cc1nn(-c2nc3ccccc3s2)c(N)c1Sc1ccc(F)cc1,-,1.12µM,?,3.16µM,-
Cc1ccc2oc(=O)n(CCNC(=O)Nc3ccccc3Cl)c2c1,-,.,-,.,.
Cc1cc(C(=O)Nc2ccc(C(C)C)cc2)c2c(C)nn(-c3ccccc3)c2n1,.,.,-,.,.
COc1ccc([C@]23Cc4cc(OC)c(OC)cc4C(O2)C2=C(CCCC2=O)O3)cc1,.,-[1.84 µM],?,-[1.84 µM],.
Cc1ccc2c(c1)sc1ncc(NC(=O)c3ccc(F)cc3)c(=O)n12,-,-,-,-,-
CC1CCC/C(=C\Nc2ccc(O)cc2)C1=O (centres undefined),-,?,21.3µM,-,-
Cc1ccc(CNC(=O)c2cnc3ccccc3n2)cc1,.,-,-,-,.
COC(=O)c1c(NC(=O)CCCOc2ccc(C(C)(C)C)cc2)sc2c1C(C(=O)OC)CC2 (centres undefined),-,.,?,.,.
CC(C)(C)c1ccc(-c2nnc(N)o2)cc1,.,2.82µM,6.01µM,2.82µM,.
Cc1cccc(C)c1NC(=O)CCCn1c(=O)c2cccn2c2ccccc21,.,.,5.4µM,.,.
CC(=O)N1c2ccc(S(=O)(=O)N3CCCCCC3)cc2CC1C(=O)NCc1cccc(C)c1 (centres undefined),.,.,-,.,.
O=C(CCC1CCCC1)Nc1ccc(OCC(=O)N2CCOCC2)cc1,-,-,4.8µM,-,-
COc1cc2nc(NCCc3ccc(Cl)cc3)n3nc(-c4ccccc4)nc3c2cc1OC,-,.,-,.,.
O=C(Cc1ccccc1)N/N=C/C=C/c1ccccc1[N+](=O)[O-],.,?,-,?,.
Cc1ccc(OCc2ccc(C(=O)Nc3nccs3)o2)cc1C,-,?,17µM,?,-
CCOC(=O)c1sc(NC(=O)c2ccco2)nc1C,-,?,11µM,-,-
